From the supplement of paper PMC10849652
Targets with a hit are over-represented here; the source holds about 7,900 in all. About 0.6% of all pairs of compound and target were hits.

Assays:
Assay in all cases: log2 fold change, soluble protein after heating vs DMSO (PISA); higher = thermal stabilisation; K562 cells, 10 uM, 30 min; active = over 0.2 and 3.5 SD of the protein, either way, in both replicates (recomputed)
[1] = compound: CC1=C(SC2=C1C(=N[C@H](C3=NN=C(N32)C)CC(=O)N)C4=CC=C(C=C4)Cl)C
In short: (§1)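 K562 cells (2×10^6 cells/mL) were treated with 10 μM compound for 30 min, and aliquots were heated for 3 min over 48°C-58°C. Pooled aliquots were extracted in PBS with 0.5% NP-40 at 4°C, and the supernatant after 21,000xg for 90 min was measured by TMTpro 16plex LC-MS/MS with channel sums equalised. Reported thermal stability, relative to control samples and from duplicates, is a log2 fold change.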

[2] = compound: CC1=C2C(=CC=C1)N=C(N(C2=O)C3=CC=CC=C3C)CN4C=NC5=C(N=CN=C54)N
In short: as §1

[3] = compound: Cc1sc2c(c1C)C(c1ccc(Cl)cc1)=N[C@@H](CC(=O)OC(C)(C)C)c1nnc(C)n1-2
In short: as §1

[4] = compound: c1ccc([C@@H]2C[C@H]2NC2CCNCC2)cc1
In short: as §1

[5] = compound: C1=CC=C(C=C1)[C@H](COC2=CC3=C(C=C2)NC(=O)N3)NC(=O)C4=CC=CN(C4=O)CC5=CC(=C(C=C5)F)F
In short: as §1

Measured: log2 fold change

POGZ (UniProt Q7Z3K3)
UniProt Q7Z3K3, sequence (Q7Z3K3 whole entry, looked up): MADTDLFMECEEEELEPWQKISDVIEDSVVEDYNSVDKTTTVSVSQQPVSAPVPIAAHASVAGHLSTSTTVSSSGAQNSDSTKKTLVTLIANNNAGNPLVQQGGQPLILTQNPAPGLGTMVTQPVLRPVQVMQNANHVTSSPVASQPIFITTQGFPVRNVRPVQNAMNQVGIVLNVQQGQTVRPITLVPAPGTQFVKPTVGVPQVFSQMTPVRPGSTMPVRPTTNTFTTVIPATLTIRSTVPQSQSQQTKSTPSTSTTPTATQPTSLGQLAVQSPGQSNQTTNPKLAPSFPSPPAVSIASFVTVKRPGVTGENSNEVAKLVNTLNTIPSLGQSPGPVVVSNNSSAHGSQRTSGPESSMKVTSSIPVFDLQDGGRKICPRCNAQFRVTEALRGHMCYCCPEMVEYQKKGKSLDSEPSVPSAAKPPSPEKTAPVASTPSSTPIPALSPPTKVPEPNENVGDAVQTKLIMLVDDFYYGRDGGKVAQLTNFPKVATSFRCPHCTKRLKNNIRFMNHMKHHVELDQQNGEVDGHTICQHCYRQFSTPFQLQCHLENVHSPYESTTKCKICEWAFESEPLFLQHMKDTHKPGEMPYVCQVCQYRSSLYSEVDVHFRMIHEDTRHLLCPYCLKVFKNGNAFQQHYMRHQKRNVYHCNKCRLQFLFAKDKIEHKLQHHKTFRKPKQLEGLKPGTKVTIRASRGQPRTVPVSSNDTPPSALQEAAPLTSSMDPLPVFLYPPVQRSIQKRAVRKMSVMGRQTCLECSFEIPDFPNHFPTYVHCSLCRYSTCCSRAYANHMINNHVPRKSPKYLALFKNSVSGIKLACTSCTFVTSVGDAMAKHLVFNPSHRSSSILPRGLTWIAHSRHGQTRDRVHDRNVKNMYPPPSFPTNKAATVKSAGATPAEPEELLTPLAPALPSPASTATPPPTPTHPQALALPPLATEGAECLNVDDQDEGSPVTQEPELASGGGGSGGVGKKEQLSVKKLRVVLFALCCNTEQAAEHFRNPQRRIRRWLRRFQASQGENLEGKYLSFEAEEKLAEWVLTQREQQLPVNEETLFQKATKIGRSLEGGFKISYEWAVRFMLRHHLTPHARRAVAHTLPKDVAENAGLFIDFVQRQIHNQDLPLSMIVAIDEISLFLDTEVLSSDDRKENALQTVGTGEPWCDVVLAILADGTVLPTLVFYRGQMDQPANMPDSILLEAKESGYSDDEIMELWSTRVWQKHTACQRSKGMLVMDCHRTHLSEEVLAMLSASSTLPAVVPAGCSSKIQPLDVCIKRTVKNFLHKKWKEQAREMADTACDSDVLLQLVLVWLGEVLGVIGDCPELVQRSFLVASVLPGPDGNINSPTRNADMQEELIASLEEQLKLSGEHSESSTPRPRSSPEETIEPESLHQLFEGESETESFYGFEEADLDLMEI
inactive: [1] 0.056 | [2] 0.099 | [3] 0.025 | [4] -0.032

PRKCQ (UniProt Q04759)
inactive: [5] -0.064 | [1] 0.069 | [2] 0.104 | [3] 0.033 | [4] 0

PEF1 (UniProt Q9UBV8)
UniProt Q9UBV8, sequence (Q9UBV8 whole entry, looked up): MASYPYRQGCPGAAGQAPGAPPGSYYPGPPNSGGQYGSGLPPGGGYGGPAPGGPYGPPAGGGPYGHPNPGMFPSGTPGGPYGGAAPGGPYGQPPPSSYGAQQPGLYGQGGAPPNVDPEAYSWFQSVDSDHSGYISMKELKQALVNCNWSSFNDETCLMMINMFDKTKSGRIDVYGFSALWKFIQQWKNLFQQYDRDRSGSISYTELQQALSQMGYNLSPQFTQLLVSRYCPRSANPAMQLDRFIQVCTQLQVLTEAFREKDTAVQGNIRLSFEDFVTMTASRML
inactive: [5] 0.01 | [1] 0.185 | [2] 0.047 | [3] -0.178 | [4] -0.014

PNN (UniProt Q9H307)
UniProt Q9H307, sequence (Q9H307 whole entry, looked up): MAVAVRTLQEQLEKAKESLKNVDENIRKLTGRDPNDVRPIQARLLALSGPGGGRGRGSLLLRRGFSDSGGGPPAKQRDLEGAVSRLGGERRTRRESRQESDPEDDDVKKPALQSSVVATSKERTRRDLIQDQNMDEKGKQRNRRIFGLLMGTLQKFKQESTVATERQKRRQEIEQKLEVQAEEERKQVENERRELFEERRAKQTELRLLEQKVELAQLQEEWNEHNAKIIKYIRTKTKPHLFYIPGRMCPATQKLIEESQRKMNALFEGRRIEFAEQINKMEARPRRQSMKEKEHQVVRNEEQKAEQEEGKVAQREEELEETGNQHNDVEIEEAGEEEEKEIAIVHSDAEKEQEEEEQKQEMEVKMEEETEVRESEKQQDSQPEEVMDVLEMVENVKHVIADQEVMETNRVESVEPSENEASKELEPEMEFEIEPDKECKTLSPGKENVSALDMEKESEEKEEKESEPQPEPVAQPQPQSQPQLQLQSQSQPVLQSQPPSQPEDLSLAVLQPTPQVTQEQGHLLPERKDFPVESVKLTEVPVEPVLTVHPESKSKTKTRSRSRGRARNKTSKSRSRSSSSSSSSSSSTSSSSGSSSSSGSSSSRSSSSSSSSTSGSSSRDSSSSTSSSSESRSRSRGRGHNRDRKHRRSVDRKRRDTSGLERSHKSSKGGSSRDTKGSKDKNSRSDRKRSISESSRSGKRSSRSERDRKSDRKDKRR
inactive: [5] 0.084 | [1] 0.021 | [4] 0.012

PTPA (UniProt Q15257)
UniProt Q15257, sequence (Q15257 whole entry, looked up): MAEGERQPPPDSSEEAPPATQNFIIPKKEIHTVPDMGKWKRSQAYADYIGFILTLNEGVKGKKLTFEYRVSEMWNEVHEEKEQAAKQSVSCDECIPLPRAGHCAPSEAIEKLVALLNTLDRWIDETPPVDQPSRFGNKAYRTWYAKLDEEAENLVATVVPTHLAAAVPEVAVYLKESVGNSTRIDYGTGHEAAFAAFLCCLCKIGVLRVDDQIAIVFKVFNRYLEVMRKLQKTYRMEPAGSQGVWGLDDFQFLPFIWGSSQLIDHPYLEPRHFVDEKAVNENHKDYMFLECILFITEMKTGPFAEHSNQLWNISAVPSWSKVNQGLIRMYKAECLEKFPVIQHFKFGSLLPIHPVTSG
inactive: [5] -0.013 | [1] 0.021 | [2] 0.005 | [3] -0.041 | [4] -0.003

PPP1R12C (UniProt Q9BZL4)
UniProt Q9BZL4, sequence (Q9BZL4 whole entry, looked up): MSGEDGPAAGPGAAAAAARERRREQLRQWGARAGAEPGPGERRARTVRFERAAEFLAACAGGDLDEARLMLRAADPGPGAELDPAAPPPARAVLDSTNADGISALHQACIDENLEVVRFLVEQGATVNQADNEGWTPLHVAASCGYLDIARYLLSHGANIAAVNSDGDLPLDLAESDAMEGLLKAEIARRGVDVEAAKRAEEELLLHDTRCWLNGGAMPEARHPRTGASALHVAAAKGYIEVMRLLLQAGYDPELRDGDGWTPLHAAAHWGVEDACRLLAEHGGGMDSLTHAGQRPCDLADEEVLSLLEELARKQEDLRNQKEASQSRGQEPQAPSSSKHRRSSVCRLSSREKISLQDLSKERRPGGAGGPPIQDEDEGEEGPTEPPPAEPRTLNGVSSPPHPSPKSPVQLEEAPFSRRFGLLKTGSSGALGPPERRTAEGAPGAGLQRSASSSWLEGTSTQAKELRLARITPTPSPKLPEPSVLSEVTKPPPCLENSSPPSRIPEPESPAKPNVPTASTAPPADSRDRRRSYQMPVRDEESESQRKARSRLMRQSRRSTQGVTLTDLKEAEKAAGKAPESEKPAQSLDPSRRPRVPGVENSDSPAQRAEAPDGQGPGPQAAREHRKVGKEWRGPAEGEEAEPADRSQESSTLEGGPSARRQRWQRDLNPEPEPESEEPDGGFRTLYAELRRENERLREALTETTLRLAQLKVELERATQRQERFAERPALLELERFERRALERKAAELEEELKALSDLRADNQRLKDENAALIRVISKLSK
inactive: [5] -0.16 | [2] 0.05 | [3] 0.053

PSMB9 (UniProt P28065)
UniProt P28065, sequence (P28065 whole entry, looked up): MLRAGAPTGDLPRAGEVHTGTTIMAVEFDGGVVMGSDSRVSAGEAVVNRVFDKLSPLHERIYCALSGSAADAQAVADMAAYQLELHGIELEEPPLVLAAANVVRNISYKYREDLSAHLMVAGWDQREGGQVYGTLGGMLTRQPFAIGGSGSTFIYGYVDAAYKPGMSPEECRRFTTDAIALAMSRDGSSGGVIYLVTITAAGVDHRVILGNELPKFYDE
inactive: [5] 0.182 | [1] 0.138 | [2] 0.179 | [4] -0.203

PAN2 (UniProt Q504Q3)
inactive: [5] -0.298 | [2] 0.053

PDPK1 (UniProt O15530)
inactive: [1] 0.065 | [2] 0.014 | [3] -0.038 | [4] -0.018

PEX5 isoform 4 (UniProt P50542)
inactive: [1] -0.147 | [2] 0.043 | [3] 0.059 | [4] 0.006

PIAS4 (UniProt Q8N2W9)
inactive: [3] 0.129

PUM1 (UniProt Q14671)
UniProt Q14671, sequence (Q14671 whole entry, looked up): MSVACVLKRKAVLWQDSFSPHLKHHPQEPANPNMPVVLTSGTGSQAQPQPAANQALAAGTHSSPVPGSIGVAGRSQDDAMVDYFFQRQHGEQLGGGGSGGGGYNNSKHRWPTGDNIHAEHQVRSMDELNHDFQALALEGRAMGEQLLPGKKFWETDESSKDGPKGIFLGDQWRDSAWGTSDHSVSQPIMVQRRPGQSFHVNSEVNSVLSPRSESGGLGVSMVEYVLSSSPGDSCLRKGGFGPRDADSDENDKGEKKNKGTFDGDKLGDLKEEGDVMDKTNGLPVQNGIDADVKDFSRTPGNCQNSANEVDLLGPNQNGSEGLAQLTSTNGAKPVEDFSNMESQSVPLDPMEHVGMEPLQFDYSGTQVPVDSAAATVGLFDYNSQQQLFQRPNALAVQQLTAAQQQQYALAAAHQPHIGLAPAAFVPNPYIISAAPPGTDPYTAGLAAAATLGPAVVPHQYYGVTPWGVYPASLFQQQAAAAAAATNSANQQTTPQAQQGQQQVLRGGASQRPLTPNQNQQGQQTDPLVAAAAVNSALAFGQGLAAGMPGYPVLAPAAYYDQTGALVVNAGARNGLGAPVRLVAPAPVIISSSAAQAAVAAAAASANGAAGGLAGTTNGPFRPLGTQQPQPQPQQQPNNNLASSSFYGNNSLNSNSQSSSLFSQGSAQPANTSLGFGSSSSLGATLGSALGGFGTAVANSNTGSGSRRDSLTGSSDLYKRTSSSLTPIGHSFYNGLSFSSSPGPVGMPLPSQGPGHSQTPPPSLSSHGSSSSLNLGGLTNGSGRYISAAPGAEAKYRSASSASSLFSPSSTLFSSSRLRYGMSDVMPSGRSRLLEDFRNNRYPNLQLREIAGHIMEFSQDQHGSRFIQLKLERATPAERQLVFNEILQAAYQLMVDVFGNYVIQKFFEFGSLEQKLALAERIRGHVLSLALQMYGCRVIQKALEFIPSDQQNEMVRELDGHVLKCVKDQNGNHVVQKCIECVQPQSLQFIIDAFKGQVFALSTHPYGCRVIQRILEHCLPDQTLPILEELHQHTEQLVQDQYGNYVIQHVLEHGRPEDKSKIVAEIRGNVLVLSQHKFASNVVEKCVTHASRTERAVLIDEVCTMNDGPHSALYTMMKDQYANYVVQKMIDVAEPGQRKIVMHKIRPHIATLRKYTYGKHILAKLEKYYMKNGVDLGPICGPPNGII
inactive: [1] 0.116 | [3] 0.059 | [4] -0.094

PSMD8 (UniProt K7EK21)
inactive: [1] -0.11 | [4] 0.188

PDE4DIP (UniProt E9PS60)
inactive: [1] 0.013 | [2] -0.209 | [4] -0.069

PSMC1 (UniProt G3V4X1)
inactive: [1] -0.021 | [4] 0.112

PSD3 (UniProt Q9NYI0)
inactive: [1] 0.045 | [2] 0.052 | [4] -0.028
